In PubChem BioAssay AID1159580 (chemical genetic matrix, 2015):
“And” between values parts separate entries of the source, which are not always exact repeats. Equal values may be shown once. In all, about 5,500 compounds went through this assay and about 2,000 (36%) were called active. Inconclusive results (about 18%) are left out. Cut-off read from the data, not from the text of the source: active = normalized growth mostly below about 0.91 (no sharp cut-off); inconclusive = no clear call, values can overlap the other calls; inactive = mostly above about 0.92. This is one part of the list.

Experiment: chemical genetic growth profiling, strain panel (AID 1159580);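 note: tested at 20 µM; growth read once vehicle control cultures reached saturation at 30 °C; 1 = growth at the plate median or of vehicle wells; lower values mean less growth of the strain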
Settings: S. cerevisiae deletion strains, growth OD

Measured: normalized growth

COc1cccc(OC)c1C(=O)N[C@@H]1C(=O)N2[C@@H]1SC(C)(C)[C@@H]2C(=O)O
inactive: locus YAL013W, strain DEP1, hits give low values 0.994 | locus YAL021C, strain ccr4, hits give low values 1.01 | locus YAL026C, strain drs2, hits give low values 1.01 | locus YAL030W, strain snc1, hits give low values 0.997 | locus YBL061C, strain skt5, hits give low values 0.998 | locus YBR009C, strain hhf1, hits give low values 0.997 | locus YBR021W, strain FUR4, hits give low values 1.01 | locus YBR023C, strain chs3, hits give low values 0.988 | locus YBR171W, strain sec66, hits give low values 0.987 | locus YBR229C, strain ROT2, hits give low values 1.01 | locus YBR231C, strain swc5, hits give low values 0.984 | locus YBR279W, strain paf1, hits give low values 1 | locus YCL011C, strain gbp2, hits give low values 1.01 | locus YCL016C, strain dcc1, hits give low values 1 | locus YCL029C, strain bik1, hits give low values 0.99 | locus YCL069W, strain vba3, hits give low values 1 | locus YCR088W, strain abp1, hits give low values 0.996 | locus YDL005C, strain med2, hits give low values 0.991 | locus YDL035C, strain GPR1, hits give low values 1 | locus YDL040C, strain nat1, hits give low values 0.995 | locus YDL074C, strain BRE1, hits give low values 1.03 | locus YDL101C, strain DUN1, hits give low values 1 | locus YDL134C, strain PPH21, hits give low values 1.01 | locus YDL185W, strain tfp1, hits give low values 0.967 | locus YDL192W, strain arf1, hits give low values 0.988 | locus YDR001C, strain nth1, hits give low values 1 | locus YDR069C, strain doa4, hits give low values 1.01 | locus YDR101C, strain arx1, hits give low values 0.997 | locus YDR137W, strain rgp1, hits give low values 1.03 | locus YDR150W, strain NUM1, hits give low values 0.983 | locus YDR159W, strain sac3, hits give low values 0.988 | locus YDR162C, strain NBP2, hits give low values 0.979 | locus YDR195W, strain ref2 0.979 | locus YDR297W, strain sur2, hits give low values 1 | locus YDR318W, strain mcm21, hits give low values 0.987 | locus YDR334W, strain swr1, hits give low values 0.995 | locus YDR335W, strain msn5, hits give low values 0.998 | locus YDR388W, hits give low values 1 | locus YDR392W, strain spt3, hits give low values 0.998 | locus YDR502C, strain sam2, hits give low values 0.995 | locus YEL003W, strain gim4, hits give low values 1 | locus YEL037C, strain rad23, hits give low values 0.997 | locus YEL061C, strain CIN8 (second series), hits give low values 0.996 | locus YEL061C, strain CIN8, hits give low values 0.986 | locus YER015W, strain faa2, hits give low values 1 | locus YER016W, strain bim1, hits give low values 0.997 | locus YER110C, hits give low values 0.991 | locus YER111C, strain swi4, hits give low values 0.995 | locus YER155C, strain BEM2 (second series), hits give low values 0.966 | locus YER155C, strain BEM2, hits give low values 1.01 | locus YER167W, strain BCK2, hits give low values 0.999 | locus YFR010W, strain ubp6, hits give low values 0.989 | locus YGL078C, strain dbp3, hits give low values 0.991 | locus YGL086W, strain mad1, hits give low values 0.994 | locus YGL167C, strain pmr1, hits give low values 0.99 | locus YGL173C, strain kem1, hits give low values 0.977 | locus YGL227W, strain vid30, hits give low values 0.992 | locus YGL240W, strain doc1, hits give low values 1 | locus YGL248W, strain PDE1, hits give low values 1.01 | locus YGL253W, strain hxk2, hits give low values 1.01 | locus YGR078C, strain PAC10, hits give low values 1 | locus YGR135W, strain pre9, hits give low values 1 | locus YGR229C, strain SMI1, hits give low values 1.02 | locus YGR252W, strain gcn5, hits give low values 1.05 | locus YHR013C, strain ard1, hits give low values 1.01 | locus YHR027C, strain rpn1, hits give low values 1 | locus YHR030C, strain SLT2, hits give low values 0.993 and 1.03 | locus YHR079C, strain IRE1 (second series), hits give low values 0.991 | locus YHR079C, strain IRE1, hits give low values 1.01 | locus YHR094C, strain hxt1, hits give low values 0.982 | locus YHR129C, strain ARP1, hits give low values 1 | locus YHR142W, strain chs7, hits give low values 0.98 | locus YHR200W, strain rpn10, hits give low values 0.98 | locus YIL066C, strain RNR3, hits give low values 1.01 | locus YIL073C, strain SPO22, hits give low values 0.991 | locus YIL125W, strain kgd1, hits give low values 0.988 | locus YIR030C, strain dcg1, hits give low values 0.992 | locus YJL092W, strain hpr5, hits give low values 0.987 | locus YJL095W, strain BCK1 (second series), hits give low values 0.998 | locus YJL095W, strain BCK1, hits give low values 1.01 and 1.02 | locus YJL115W, strain asf1, hits give low values 0.999 | locus YJL129C, strain trk1, hits give low values 0.98 | locus YJL134W, strain LCB3, hits give low values 0.998 | locus YJL154C, strain vps35, hits give low values 0.993 | locus YJL164C, strain tpk1, hits give low values 0.994 | locus YJL166W, strain qcr8, hits give low values 0.97 | locus YJL168C, strain set2, hits give low values 0.988 | locus YJL187C, strain SWE1 (second series), hits give low values 1.01 | locus YJR043C, strain POL32, hits give low values 0.993
